Compound activity: PubChem BioAssay, National Center for Advancing Translational Sciences (NCATS)
ClpP mod – qHTS Assay for Activators of ClpP. purified B. subtilis ClpP, FRET peptide cleavage, 20 min. ATP-dependent Clp protease proteolytic subunit (Bacillus subtilis (strain 168)), P80244. 340,000 compounds, 1.9% hits. Potency, µM (highest dose often 57.5 µM); active = well fitted falling curve with a large enough effect; inconclusive = small, poorly fitted or top-dose-only effect; inactive = no such curve, though single readings can be large or run the other way; also: the source files actives as falling curves though it sought activators and does not explain the sign; nearly all actives have a fitted effect of over 65% in size
Target sequence (P80244 whole entry, looked up): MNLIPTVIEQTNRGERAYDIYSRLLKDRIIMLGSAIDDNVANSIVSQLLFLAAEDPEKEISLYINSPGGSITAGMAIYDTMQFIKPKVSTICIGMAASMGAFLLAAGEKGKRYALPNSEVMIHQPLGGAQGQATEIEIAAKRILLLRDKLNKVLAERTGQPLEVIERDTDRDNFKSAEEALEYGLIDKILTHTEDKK
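FRET quenching reversal measured ClpP activation: 10 microg/mL B. subtilis ClpP at pH 8 with the FRET-FV decapeptide, read at 430 nm after 320 nm excitation. The 20-min minus 0-min signal was scaled between DMSO/no-enzyme wells and ADEP (5.8 microM final).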
DT40 TDP1 no CPT – qHTS for Inhibitors of human tyrosyl-DNA phosphodiesterase 1 (TDP1): qHTS in cells in absence of CPT. 420,000 compounds, 15% hits. Potency, µM (titrated, usually from 46.2 µM), usual class: inhibitors. DT40 Tdp1-/- hTDP1 cells, no CPT, ATP luminescence, 48 h. AID 686978, 2013; also: nearly all actives have a fitted effect of over 55% in size
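Camptothecin absent (DMSO only). Human TDP1-complemented DT40 knockout cells, 400 cells/well, 37 °C for minimum 48 hr; ATP measured via CellTiter-Glo, 30 min dark incubation, luminescence.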
DRD3 antagonist – D3 dopamine receptor (human) antagonism; P35462; D3R cells, DiscoveRx beta-arrestin luminescence, antagonist mode; stronger effect = lower value; max response, negative = inhibition, %; 360,000 compounds, 2.5% hits; AID 652054; in the data active = max response below about -50%; inconclusive = no clear call, values can overlap the other calls
Target sequence (P35462 whole entry, looked up): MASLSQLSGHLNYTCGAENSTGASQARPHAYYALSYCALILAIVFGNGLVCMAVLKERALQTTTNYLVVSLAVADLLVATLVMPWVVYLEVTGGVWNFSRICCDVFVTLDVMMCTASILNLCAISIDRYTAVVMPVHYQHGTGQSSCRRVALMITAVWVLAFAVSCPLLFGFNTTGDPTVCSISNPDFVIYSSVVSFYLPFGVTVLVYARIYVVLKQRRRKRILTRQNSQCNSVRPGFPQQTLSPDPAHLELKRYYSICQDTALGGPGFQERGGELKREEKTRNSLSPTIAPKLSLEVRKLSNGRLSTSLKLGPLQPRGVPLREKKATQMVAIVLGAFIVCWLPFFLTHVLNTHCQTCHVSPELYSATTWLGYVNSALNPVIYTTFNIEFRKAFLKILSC
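Cells plated overnight at 1500 cells/well, then exposed to library compounds with dopamine controls for 90 minutes at 37 degrees C. DiscoveRx reagent added for 30–60 minutes at room temperature; luminescence read, quantitative HTS format.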
IL-1B inflam inh – inflammasome signaling inhibition, IL-1 beta readout. THP-1 LPS/ATP IL-1B secretion, AlphaLISA, 16 h; stronger effect = lower value. activity change, % at 57.5 µM. 360,000 compounds, 4.7% hits. AID 743279; in the data active = activity change below about -50%; inconclusive = mostly about -30% to -49%
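Secreted IL-1B measured by AlphaLISA bead assay after 16 h compound exposure of THP-1 cells; compounds (final up to 57.5 uM) added 1 h before LPS (250 ng/mL) and ATP (1.25 mM) stimulation; lower signal means less secretion.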
DT40 TDP1 CPT – DT40-hTDP1 cell growth loss with CPT | 420,000 compounds, 12% hits | AID 686979 | chicken DT40 Tdp1-/-;hTDP1 cells + 20 nM CPT, ATP luminescence, 48 h | Potency, µM (doses to about 46.2 µM), most hits filed as inhibitors; also: nearly all actives have a fitted effect of over 55% in size
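Cell growth measured by CellTiter-Glo luminescence after a minimum 48 h, 37 C compound exposure with 20 nM CPT in Tdp1-knockout DT40 cells stably expressing hTDP1, seeded 400/well; qHTS titration format.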
DRD3 agonist – agonists of human D3 dopamine receptor. P35462. D3R DiscoveRx beta-arrestin cells, luminescence, 90 min. max activation, %. 410,000 compounds, 0.58% hits; in the data active = max activation above about 30%
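Cells at 1500/well, incubated overnight, then treated with pinned compounds (dopamine as control) for 90 min at 37 degrees C. DiscoveRx reagent added for 30 - 60 minutes at room temperature; luminescence read.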
A number is an active result; n = inactive; u = inconclusive; x = no result shown; ! = not confirmed by another sample. Sampled rows, rich in hits. Any-hit rate of the full collection: about 21%. Unless noted, calls follow the shape of the dose curve; as a rule, active = well fitted inhibition curve with a large enough effect; inconclusive = small, poorly fitted or top-dose-only effect; inactive = flat fitted curve, though single readings scatter.

SMILES	ClpP mod	DT40 TDP1 no CPT	DRD3 antagonist	IL-1B inflam inh	DT40 TDP1 CPT	DRD3 agonist
COc1ccc(-c2nc(CN3C(=O)CN=C(c4ccccc4Cl)c4cc(Cl)ccc43)c(C)o2)cc1OC	n	u	x	x	u	n
COc1ccccc1CCNCc1cc2c(cc1[N+](=O)[O-])OCO2	n	u	-56	n	n	n
CC(=O)O[C@@H]1CC[C@]2(C)C3CC[C@]4(C)C(=O)[C@H](O)CC4C3[C@@H](OC(C)=O)C[C@H]2C1 (stereo partly specified)	x	u	n	n	u	n
CCOc1cc2c(cc1OCC)-n1cccc1C(c1cccc(F)c1)NC2 (stereo unspecified)	n	u	n	u	21µM	n
CCCOP(=O)(c1ccc(N(C)C)cc1)C(O)c1ccc(Cl)cc1Cl (stereo unspecified)	x	25.9µM	n	-79.1	25.9µM	n
Cc1ccc(S(=O)(=O)N(C)C)cc1NC(=O)C(C)[N+]12CCN(CC1)CC2 (stereo unspecified)	n	n	n	n	n	n
CCOC(=O)c1c(NC(NC(=O)CF)C(Cl)(Cl)Cl)sc2c1CCCC2 (stereo unspecified)	n	u	n	n	13µM	n
Cc1cc(/C=C/c2ccnc3ccccc23)ccc1N(CCCl)CCCl	n	25µM	x	x	u	x
O=C(O)c1ccccc1Nc1cccc(C(F)(F)F)c1	n	15µM	n	n	12µM!	n
Cc1c(C(=O)NCc2cccc(C(F)(F)F)c2)sc(=O)n1Cc1ccc(C(=O)N(C)C)cc1	n	15µM	n	n	u	n
CC1(C)C(=O)CC[C@@]2(C)C1=CCC1C2CC[C@]2(C)C(=O)CCC12 (stereo partly specified)	x	u	n	n	16µM	n
O=[N+]([O-])c1cccc(O)c1	n	n	n	n	u	n
Cc1cc(Cc2c(O)[nH]c(=S)[nH]c2=O)ccc1OC(C)C	n	n	n	n	n	n
COc1cc(NS(=O)(=O)c2ccc3c(c2)oc(=O)n3C)cc(OC)c1OC	n	9.2µM	n	n	13µM	n
C[C@]12CCC3C(CC[C@H]4C[C@@H](O)CC[C@]34C)[C@@H]1CCC2=O (stereo partly specified)	x	30µM	x	x	27µM	x
Cc1cc(-n2c(/C=C/c3ccc(Br)s3)nc3ccccc3c2=O)ccc1Br	n	u	x	x	15µM	n
O=C(CC1CCCCC1)N1CCC(c2nc(-c3ccc(S(=O)(=O)N4CCCC4)cc3)no2)CC1	n	8.2µM	n	n	21µM	n
Cc1ccc(/C=C2\C(=O)NC(=S)N(c3ccc(F)cc3)C2=O)s1	x	5.8µM	n	-108	2.9µM	n
Cc1ccc(-c2c(C)n3c4c(=O)n(C)c(=O)n(C)c4nc3n2CCO)cc1	n	0.184µM	x	x	0.259µM	45.6
CC(C)OC(=O)c1c(N)n(CC2CCCO2)c2nc3ccccc3nc12 (stereo unspecified)	n	u	n	n	u	n
COc1ccc(-n2c(CNCCc3ccc(C)cc3)nc3ccccc3c2=O)cc1	n	u	n	n	u	n
Cc1cc(OCC(=O)NCc2cccnc2)c2c3c(c(=O)oc2c1)CCCC3	n	u	n	u	u	n
Cc1ccccc1C1=NCC(=O)N(CC(=O)NCc2ccco2)c2sc3c(c21)CCCC3	n	22µM	n	-71	16µM	n
C[C@H](CCC(=O)O)[C@H]1CC[C@H]2[C@@H]3C(=O)C[C@@H]4CC(=O)CC[C@]4(C)[C@H]3CC(=O)[C@]12C	n	n	n	n	u	n
c1ccc(C(OCCN2CCNCC2)c2ccccc2)cc1	n	n	-68	n	n	n
SMILES	ClpP mod	DT40 TDP1 no CPT	DRD3 antagonist	IL-1B inflam inh	DT40 TDP1 CPT	DRD3 agonist
CCCc1cc(N2CCN(c3ccc(OC)cc3)CC2)n2cnnc2n1	n	11.6µM	x	x	16.4µM	n
Cc1cc(Cl)ccc1OCC(=O)N1CCN(C)CC1	n	n	n	n	n	n
CC12CC[C@H]3[C@@H](CCC4(O)C[C@H](O)CCC34/C=N/NC(=O)c3ccccc3F)C1(O)CCC2C1=CC(=O)OC1 (stereo partly specified)	n	n	n	n	n	n
CCCCn1c(N)c(C(=O)OCC2CCCO2)c2nc3ccccc3nc21 (stereo unspecified)	u	18µM	n	n	18µM	n
CC12CC(=O)C3C(CCC4CC(=O)C=CC43C)C1CCC2=O (stereo unspecified)	x	u	n	-93	n	n
CN(C)C(=O)Oc1ccnc2cc(Cl)ccc12	x	u	n	-73	n	n
O=c1[nH]c(=O)n(Cc2ccccc2)c(O)c1/C=N/NCCO	n	n	n	n	n	n
O=S1(=O)N(Cc2ccccc2Cl)CCCN1Cc1ccccc1Cl	n	u	x	x	16.4µM	n
CCN(CC)C(=O)Oc1ccc2cc(Br)ccc2c1	n	u	n	n	n	n
C[C@@H]1CN([C@H](C)CO)C(=O)CCCn2nncc2CO[C@@H]1CN(C)C(=O)Oc1ccccc1	n	n	n	n	u	n
C[C@@H]1CCC2[C@@H](C)C(=O)O[C@@H]3OC4(C)CCC1[C@@]23OO4 (stereo partly specified)	n	8.2µM	n	n	4.1µM	n
CCc1ccc([C@H]2[C@@H]3C(=O)C[C@@H]4C(=O)N(C5CCCCC5)C(=O)[C@@H]4[C@@H]3CN2S(=O)(=O)c2ccc(C)cc2)cc1	n	u	n	u	u	n
CN1Cc2c(ccc3c2OCO3)C2C(O)Cc3cc4c(cc3C21)OCO4 (stereo unspecified)	x	1.9µM	x	x	2.7µM	x
O=C(NN=Cc1ccc(N(CCCl)CCCl)cc1)C(=O)c1c[nH]c2ccccc12	x	15µM	n	n	21µM	n
COc1cc2c(c(OC)c1O)-c1ccc(OC)c(=O)cc1C(NC(=O)C(F)(F)F)CC2 (stereo unspecified)	n	0.16µM	u	n	0.1µM	n
COc1ccc(OCC(=O)N2CCN(Cc3ccc(SC)cc3)CC2)cc1	n	23µM!	n	n	u	n
Cc1ccc2oc(=O)c(-c3nc4ccc(C)cc4[nH]3)cc2c1	n	n	x	x	u	n
O=C(c1ccc2c(c1)OCO2)C1CCCN(CC2CCCCC2)C1 (stereo unspecified)	x	u	-82.8	n	u	n
CC1C(=O)OC2C(O)C34C5OC(=O)[C@@]3(OC3OC(=O)[C@H](O)[C@]34C(C(C)(C)C)C5O)[C@]12O (stereo partly specified)	x	n	x	x	n	x
CC(=NCCc1c[nH]c2ccccc12)c1c(O)n(Cc2ccccc2)c(=O)[nH]c1=O	x	8.2µM	n	u	7.3µM	n
CC(=O)OC1C2C(OC(=O)Cc3ccccc3)C(C)CC2(OC(C)=O)C(=O)/C(C)=C/C2C(CC[C@@]13CO3)C2(C)C (stereo partly specified)	x	n	x	x	n	x
